# Bioassay records from PubChem BioAssay.
# CHT block – human CHT choline transport inhibition; Q9GZV3; CHT-expressing cells, membrane potential dye, choline response; hits give low values; B-score at 10 µM; hit rate 0.86% among 310,000;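 active means B-score over 3 SD under the library average, and starting fluorescence ratio not unusually high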;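 further: choline stimulus applied at its EC90 after an EC20 pre-addition; B-score computed on integrated fluorescence ratio after choline addition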
# ANO1 activ – activators or potentiators of mouse TMEM16A chloride channel | Q8BHY3 | HEK293 TMEM16A/YFP-H148Q/I152L, iodide quench fluorescence; hits give low values | B-score at 10 µM | hit rate 0.3% among 340,000 | AID 623877;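 active means fluorescence-ratio B-score plate-corrected deviation score at least 3 library SD below zero, with starting fluorescence score within 5 deviations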;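 further: channel opened by trigger with iodide after compound preincubation; score built on the fluorescence ratio of max minus min over baseline; more negative score means more quench and so TMEM16A activation or potentiation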
# Kir21 inh – Kir2.1 (mouse) channel inhibition; HEK293-Kir2.1, FluxOR thallium flux fluorescence; hits give low values; B-score at 10 µM; AID 1672; hit rate 0.85% among 310,000; P35561;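 active means fluorescence ratio B-score at or below minus 3 SD of library scores, with starting-brightness B-score within 2 SD, cut at about -4.2 in these data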;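 further: channel flux triggered by added potassium and thallium sulfate stimulus; B-score of peak minus minimum fluorescence over baseline after thallium stimulus; more negative B-score means stronger Kir2.1 block with less thallium influx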
# CHT PAM – allosteric activators of human choline transporter CHT. CHT-expressing cells, membrane potential dye, choline EC20; hits give high values; LV-AA mutant CHT in HEK293 cells. AID 488977. hit rate 0.49% among 310,000. B-score at 10 µM. Q9GZV3;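 active means initial fluorescence not abnormally high and integrated response B-score, plate-corrected, over 3 SD above library mean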
# GPR7 antag – human neuropeptides B/W receptor 1 antagonism | GPR7-expressing cells, fluorescence antagonist assay | inhibition, % at 4.4 µM | hit rate 1.1% among 290,000; in the data active means inhibition above about 16%, passing the limit was not always enough;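 further: cells stimulated with the agonist NPW; 0% = agonist with vehicle and 100% = vehicle without agonist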
# ANO1 block – blocks the mouse calcium-activated chloride channel TMEM16A | Q8BHY3 | HEK293 TMEM16A/YFP iodide influx fluorescence, ionomycin | normalized B-score (activity score, 25-100; higher = stronger inhibition) at 10 µM | hit rate 1.2% among 310,000;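 active means ratio plate-corrected score three or more library SD toward inhibition, starting fluorescence score within five deviations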;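 further: score derived from kinetic fluorescence span divided by baseline fluorescence per well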
# TMEM16A reconf – reconfirmed blocker of mouse TMEM16A calcium-activated chloride channel; shares compounds with ANO1 block; HEK293 TMEM16A/YFP-H148Q, iodide quench fluorescence; ionomycin added to raise cell calcium; inhibition, % at 10 µM; hit rate 39% among 2,300; AID 652189;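 active means mean duplicate percent inhibition, scaled so buffer wells are 0 and the reference blocker 100, over three buffer SD above buffer mean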
# TMEM16A Ca cntr – calcium mobilization counter-screen hit for TMEM16A inhibitor series | shares compounds with ANO1 block | TMEM16A/YFP HEK293, Fluo4 calcium mobilization | calcium response (% of ionomycin), % at 10 µM | hit rate 2% among 2,300 | AID 652231;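 active means duplicate-averaged calcium signal over 20% of the ionomycin maximum, relative to buffer baseline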;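 further: each well's signal is peak minus trough fluorescence divided by its pre-addition baseline; 0% = buffer wells and 100% = ionomycin wells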
# YFP-HEK293 quench – parental YFP-HEK293 iodide quench counter-screen activity. shares compounds with ANO1 block. YFP ratio F(max-min)/F0 at 10 µM. 2,300 tested, under 10 active. ionomycin;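 active means yellow fluorescent protein signal ratio exceeding the buffer control mean by over 5 SD of those controls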;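 further: ratio is mean of duplicate wells from kinetic YFP trace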
# ClC-1 inh – rat ClC-1 inhibition, TMEM16A specificity screen; CHO ClC-1-YFP, iodide influx fluorescence quench; iodide control reads 0, buffer control 100; 2,300 tested, under 10 active; ratio percent, % at 10 µM; shares compounds with ANO1 block;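 active means duplicate-mean ratio percent above the mean of iodide-only control wells, which defines zero, plus 5 of their SD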;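 further: higher percent means stronger block of ClC-1 iodide influx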
# Target sequence (P35524 whole entry, looked up): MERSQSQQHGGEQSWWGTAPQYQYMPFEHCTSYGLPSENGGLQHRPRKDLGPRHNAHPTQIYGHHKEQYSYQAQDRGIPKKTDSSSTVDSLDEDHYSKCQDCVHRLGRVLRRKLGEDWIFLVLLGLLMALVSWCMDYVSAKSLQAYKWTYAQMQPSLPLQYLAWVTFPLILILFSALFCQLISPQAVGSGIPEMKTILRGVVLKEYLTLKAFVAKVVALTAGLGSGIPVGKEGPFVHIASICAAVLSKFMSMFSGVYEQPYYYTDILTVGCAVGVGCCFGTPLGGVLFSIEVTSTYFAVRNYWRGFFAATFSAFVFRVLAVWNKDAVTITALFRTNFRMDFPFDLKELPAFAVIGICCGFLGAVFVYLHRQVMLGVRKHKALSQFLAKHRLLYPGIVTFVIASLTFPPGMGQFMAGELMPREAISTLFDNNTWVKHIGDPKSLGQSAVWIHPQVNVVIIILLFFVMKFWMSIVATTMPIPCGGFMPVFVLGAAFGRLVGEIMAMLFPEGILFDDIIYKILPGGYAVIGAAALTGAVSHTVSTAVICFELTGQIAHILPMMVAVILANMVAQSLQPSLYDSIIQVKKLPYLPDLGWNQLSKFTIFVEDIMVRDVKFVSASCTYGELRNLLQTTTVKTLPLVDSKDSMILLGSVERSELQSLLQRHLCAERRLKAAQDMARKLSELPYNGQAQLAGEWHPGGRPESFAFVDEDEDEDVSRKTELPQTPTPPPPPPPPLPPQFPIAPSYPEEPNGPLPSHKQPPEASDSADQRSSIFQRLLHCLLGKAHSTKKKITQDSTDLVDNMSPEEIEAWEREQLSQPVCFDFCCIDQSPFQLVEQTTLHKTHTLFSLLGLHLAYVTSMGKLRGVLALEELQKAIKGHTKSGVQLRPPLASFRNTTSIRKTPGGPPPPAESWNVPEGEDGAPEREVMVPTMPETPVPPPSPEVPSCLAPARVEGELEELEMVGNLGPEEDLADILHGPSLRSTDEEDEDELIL
# * = called active by the depositor; i = inactive; nt = no result given. A selection: hits, their analogues and other compounds. The true share with any hit is near 3.7%.
SMILES,CHT block,ANO1 activ,Kir21 inh,CHT PAM,GPR7 antag,ANO1 block,TMEM16A reconf,TMEM16A Ca cntr,YFP-HEK293 quench,ClC-1 inh
C=C1C[C@H](O[C@@H]2O[C@H](CO)[C@@H](O)[C@H](O)[C@H]2O)[C@@H]2[C@H](OC(=O)[C@H]2C)[C@H]2[C@H](C)[C@H](O)C[C@@H]12,nt,i,nt,nt,nt,nt,nt,nt,nt,nt
COc1ccc(NS(=O)(=O)c2ccc(Br)cc2)cn1,i,i,1.3,i,-2,i,nt,nt,nt,nt
O=C(CSc1ccc(Cl)cc1Cl)N1CCC(c2nc3ccccc3s2)CC1,i,i,-1.3,i,-7,100*,i,i,-0.98,-6
COc1ccc(S(=O)(=O)NC(C(=O)OCC(=O)Nc2ccc(N3CCOCC3)cc2)C(C)C)cc1 (stereo unspecified),nt,i,nt,nt,nt,nt,nt,nt,nt,nt
CC(=O)c1cccc(NC(=S)NC(=O)c2cccc(Cl)c2)c1,i,i,1.1,i,-4,25*,i,28%*,-1.2,-6
CCOC(=O)Cn1nc(-c2ccc(Cl)cc2)cc1N,i,i,0.18,i,11,100*,i,i,-1.4,-9
CC(=O)c1nnn(-c2nc(N)nc(N(c3ccccc3)c3ccccc3)n2)c1C,i,i,-1.2,i,-10,i,nt,nt,nt,nt
CN(CC(=O)Nc1cccc(S(=O)(=O)N2CCOCC2)c1)CC(=O)Nc1ccc(Cl)c(C(F)(F)F)c1,i,i,-0.39,i,nt,25*,i,i,-1.3,-10
CC(C)(C)c1ccc(NC(=O)COc2ccc(-n3ccnc3)cc2)cc1,i,i,-0.22,i,2,100*,44%*,i,-0.99,-10
COc1ccc(C)cc1N(CC(=O)O)S(=O)(=O)c1ccc(C)cc1,i,i,-0.07,i,-12,i,i,i,-0.63,-6
O=C(COc1ccc(Br)cc1)Nc1ccc(Cc2ccncc2)cc1,i,i,0.69,i,3,100*,i,i,-1.2,-8
Cc1cc(C)c(C#N)c(SCc2ccccc2C)n1,i,i,-0.74,i,-10,25*,i,i,-1,-17
COc1ccc(CN2CCN(C(=O)CCC(=O)Nc3nnc(C4CCCCC4)s3)CC2)cc1F,i,i,0.51,i,7,i,nt,nt,nt,nt
O=C(N[C@@H](Cc1c[nH]c2ccccc12)C(=O)NC1CC1)c1ccccc1Cl,i,i,0.81,i,3,i,nt,nt,nt,nt
O=C(CCOc1ccccc1)NNC(=O)c1ccccc1,nt,i,nt,nt,nt,nt,nt,nt,nt,nt
CC(O)C(NS(=O)(=O)c1ccc2ccccc2c1)C(=O)OCC(=O)Nc1ccccc1OC(F)F (stereo unspecified),nt,i,nt,nt,nt,nt,nt,nt,nt,nt
COc1ccccc1OCc1nc2ccccc2n1C,i,i,1.9,i,5,i,nt,nt,nt,nt
CCOC(=O)c1sc2ncn(/N=C/N(C)C)c(=O)c2c1C,i,i,-1.1,i,-12,i,nt,nt,nt,nt
O=C(COc1ccc2ccccc2c1)Nc1ccncc1,i,i,0.6,i,17,25*,i,i,-0.95,-22
CC(=O)Nc1ccc(NS(=O)(=O)c2ccc(Cl)s2)cc1,i,i,0.13,i,-1,i,nt,nt,nt,nt
O=C(CSc1nnc(Cc2cccs2)n1Cc1ccco1)Nc1cc(Cl)cc(Cl)c1,i,i,1,i,-11,i,nt,nt,nt,nt
COc1ccc([N+](=O)[O-])cc1NCc1ccccc1C,i,i,-0.7,i,3,100*,i,i,-1.2,-9
CC(C)(C)OC(=O)N1CCC(NC(=O)c2[nH]cnc2C(=O)Nc2cccc(Cl)c2)CC1,nt,i,nt,nt,nt,nt,nt,nt,nt,nt
CCc1c(C)c(C#N)c2[nH]c3ccccc3n2c1=S,i,i,-0.45,i,-3,100*,34%*,i,-0.85,-21
CCCC(=O)c1ccc(N2CCN(C(=O)c3ccccc3)CC2)c(F)c1,i,i,0.97,i,3,25*,i,i,-1.2,-20
SMILES,CHT block,ANO1 activ,Kir21 inh,CHT PAM,GPR7 antag,ANO1 block,TMEM16A reconf,TMEM16A Ca cntr,YFP-HEK293 quench,ClC-1 inh
N#Cc1c(NC(=O)c2ccc([N+](=O)[O-])o2)sc2c1CCC2,i,i,-1.7,i,-10,100*,41%*,i,-1.2,-6
CC(C)NC(=O)c1ccc2c(=O)n(C3CCCC3)c(=S)[nH]c2c1,i,i,2.1,i,-10,i,nt,nt,nt,nt
CCC1CCCCN1C(=O)CCn1c(=O)oc2ccccc21 (stereo unspecified),i,i,-1.3,i,nt,i,nt,nt,nt,nt
O=C(Nc1ccc(F)c(Cl)c1)c1ccccc1,i,i,nt,i,nt,i,nt,nt,nt,nt
CC1=C(c2ccc(C)cc2)S(=O)(=O)N(CC(=O)O)C1=O,i,i,2,i,-3,25*,i,i,-1.1,-14
OCCCNc1c2ccccc2nc2ccccc12,i,i,-1.3,i,-10,i,nt,nt,nt,nt
CS(=O)(=O)c1ccc(Sc2nc3ccccc3[nH]2)c([N+](=O)[O-])c1,i,i,-0.15,i,-9,i,i,i,-0.92,2
COc1ccc(S(=O)(=O)N2CCC(O)(c3ccc(Cl)cc3)CC2)cc1,i,i,-1.4,i,0,25*,21%*,i,-1.1,-10
COc1ccc(N(CC(=O)N/N=C(\C)CCc2ccccc2)S(=O)(=O)c2ccc(C)cc2)cc1,i,i,-0.17,i,8,i,nt,nt,nt,nt
Cc1cc(C)cc(C(=O)Nn2cnnc2)c1,i,i,-1.6,i,-7,i,nt,nt,nt,nt
O=[N+]([O-])c1ccc(O)c(C=Nc2ccc3c(c2)OCCO3)c1,i,i,1,i,-10,i,nt,nt,nt,nt
CCOc1ccc(NC(=O)CN(C)C(=O)c2ccccc2SCc2c(C)noc2C)cc1OCC,i,i,-1.3,i,nt,i,nt,nt,nt,nt
CCOC(=O)c1cc(-c2cccc(C(F)(F)F)c2)nc2nc(SC)[nH]c(=O)c12,i,i,1,i,-12,i,nt,nt,nt,nt
CC(SC1CCCC1)C(=O)Nc1ccnn1C(C)C (stereo unspecified),i,i,0.02,i,8,i,i,i,-1.1,-2
